These results are taken from PubChem BioAssay (NCI).

Holding throughout (assay): NCI-60 one-dose screen, 48 h (100 = growth as untreated, 0 = no growth, -100 = all killed)
Common to all, as to details: 10 µM unless noted

The test system of test [1] is HCT-15 colon.
The subject of test [2] is HT29 colon.
The subject of test [3] is SNB-75 CNS.
Test [4] deals with SNB-19 CNS.
The test system of test [5] is U251 CNS.
The test system of test [6] is PC-3 prostate.
Test [7] deals with SK-MEL-5 melanoma.
Test [8] relates to UACC-62 melanoma.
Test [9] concerns LOX IMVI melanoma.
Test [10] deals with SK-MEL-28 melanoma.
Test [11] has as its system EKVX NSCLC.
Test [12] concerns SN12C renal.
The test system of test [13] is UO-31 renal.
The test system of test [14] is TK-10 renal.
Test [15] concerns ACHN renal.
Test [16] concerns CAKI-1 renal.
The subject of test [17] is A498 renal.
Test [18] relates to CCRF-CEM leukemia.
The subject of test [19] is MOLT-4 leukemia.

This is part of a sample that, as a whole, favours compounds with a hit. Of some 83,000 tested, about 20% had one in any assay.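 The endpoint reported here, percent growth, reads 100 for growth as untreated, 0 for no net growth and -100 for all cells dead.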 Values without a mark were called inactive. Activity calls are given as the source filed them. How the source made its calls: active means growth percent below 10; inactive means the rest.

For the molecule `NS(=O)(=O)c1ccc(CCN2C(=O)c3cc(Cl)c(Cl)cc3C2=O)cc1`, the growth in test [1] is 103%; in test [2] it was 89.3%; in test [3], 98.3%; in test [4] it was 109%; in test [5] it was 102%; in [6], 99.2%. The growth is 105% in test [7]; 103% in [8]; 98.2% in test [9]; 110% in [10]; 103% in test [11]; 107% in [12]. Moreover, the growth in test [13] is 93%; in [14], 88.5%; in test [15], 105%; in test [16], 96.6%; in test [17], 104%; in test [18], 98%. Moreover, the growth in test [19] is 92.4%.
As to `CC(c1ccccc1)C(C(=O)c1ccccc1)c1ccccc1` (configuration not stated), the growth in [1] is 107%; in [2], 75.4%; in test [3], 63.9%; in test [4], 91%; in [5], 96.3%; in test [6], 94.8%. The growth in test [7] was 98.5%; in test [8], 94%; in test [9], 82.3%; in [10], 94%; in test [11] it was 98.5%; in [12], 88.5%. In addition, the growth in test [13] is 119%; in [14], 66.2%; in test [15] it was 48.9%; in [16], 89.2%.
`Cn1nc(CC#N)c2c(=N)n(N)cnc21`: the growth in test [1] is 111%; in [2] it was 116%; in [3], 87.4%; in test [4], 111%; in test [5], 99.4%; in [6], 96.2%. The growth in test [7] was 111%; in test [8], 103%; in [9], 103%; in test [10], 121%; in [11], 94.4%; in [12], 98.6%. Also, the growth in test [13] is 80.1%; in test [14], 104%; in test [15] it was 108%; in test [16], 95.3%; in test [18], 126%; in test [19], 94.7%.
With `Cc1ccc(-n2nc3c(c(C#N)c2=O)CC(c2ccccc2[N+](=O)[O-])C([N+](=O)[O-])=C3O)cc1` (configuration not stated), the growth was 84.1% in test [1]; 113% in test [2]; 80.1% in test [3]; 92.3% in test [4]; 91.3% in [5]; 88.3% in test [6]. The growth in test [7] is 87.5%; in test [8] it was 78.3%; in test [9] it was 82.9%; in test [10], 98.4%; in test [11], 77.1%; in test [13], 61.8%. The growth in [14] is 115%; in test [15], 86.4%; in test [16], 77.4%; in test [17] it was 95.9%; in [18] it was 88.2%; in test [19], 87.6%.
Consider `COc1ccc(-c2nc([C@@H](C)Sc3nc(N)cc(N)n3)c(C)s2)cc1OCCN1CCOCC1`, for which the growth in test [1] is 103%; in test [2], 97.4%; in test [3], 91.9%; in test [4], 91.3%; in test [5] it was 91.8%; in test [6], 79.8%. The growth in test [7] was 82.2%; in test [8] it was 84.3%; in [9], 95.8%; in test [10], 113%; in [11], 105%; in test [12] it was 99.8%. Moreover, the growth in test [13] was 73.7%; in test [14] it was 104%; in test [15] it was 92.3%; in test [16], 90.6%; in [17], 35.6%; in [18], 83.7%. Moreover, the growth in test [19] is 85.1%.
With `N#Cc1c(NC(=O)NCc2ccccc2)sc2c1CCCCC2`, the growth in test [1] was 15.2%; in test [2] it was 9.68% (active); in test [3] it was 22.8%; in test [4], 28.2%; in test [5] it was 24.8%; in test [6] it was 28.7%. For the same molecule, the growth was 17.6% in [7]; 18.9% in [8]; 26.4% in [9]; 67.4% in test [10]; 39.3% in test [11]; 30.3% in test [12]. Besides, the growth was 46.7% in [13]; 41.1% in test [14]; 43.4% in test [15]; 29.8% in test [16]; 14.7% in [18]; 18% in test [19].
Regarding `CCN1C(=O)N(CC)C2Nn3c(s/c(=C\c4ccc(OC)cc4)c3=O)=NC21` (configuration not stated), the growth in test [1] was 32.2%; in [2], 83.1%; in test [3] it was 8.85% (active); in test [4], 53.1%; in test [5], 39.3%; in test [6] it was 44.1%. For the same molecule, the growth in [7] is 47.6%; in test [8], 34.1%; in test [9] it was 53.6%; in [10] it was 62.8%; in test [11], 82.2%; in test [12], 62.6%. Also, the growth in test [13] is 48.6%; in [14], 11.2%; in test [15], 42.7%; in test [16], 31.9%; in [17] it was -2.46% (active); in test [18] it was 53.2%.
`Cc1cc2nc3c4cc([N+](=O)[O-])ccc4n(CCN(C)C)c3nc2cc1C`: the growth in test [1] was -15.7% (active); in test [2] it was 4.93% (active); in test [3], -6.58% (active); in [4], 8.53% (active); in test [5] it was 1.87% (active); in test [6], -0.344% (active). Also, the growth in test [7] was -73.4% (active); in test [8], -58.7% (active); in [9], -48.7% (active); in test [10] it was 2.33% (active); in test [11] it was -3.49% (active); in [12], 1.16% (active). For the same molecule, the growth in [13] was -41.9% (active); in test [14], -5.99% (active); in [15], -13% (active); in [16] it was -15.7% (active); in test [18], 3.84% (active); in test [19] it was 1.36% (active).
Take `Cc1nnc2c(Cc3ccccc3)nc3ccccc3n12`: the growth was 106% in [1]; 105% in [2]; 78.1% in test [3]; 103% in test [4]; 101% in test [5]; 104% in test [6]. Moreover, the growth was 97.6% in test [7]; 100% in [8]; 92.4% in test [9]; 103% in test [10]; 90.9% in [11]; 99.6% in test [12]. Moreover, the growth is 90.8% in [13]; 101% in test [14]; 100% in test [15]; 88.3% in test [16]; 91.1% in test [18]; 91.2% in test [19].
